# Experimental data reported in ChEMBL document CHEMBL2218924, “A broad activity screen in support of a chemogenomic map for kinase signalling research and drug discovery” (Biochem J, 2013).
# Experiments:
# [1] = target: T1, Serine/threonine-protein kinase TBK1 (Homo sapiens) (UniProt Q9UHD2); settings: at 10 µM
# T1 sequence (whole entry): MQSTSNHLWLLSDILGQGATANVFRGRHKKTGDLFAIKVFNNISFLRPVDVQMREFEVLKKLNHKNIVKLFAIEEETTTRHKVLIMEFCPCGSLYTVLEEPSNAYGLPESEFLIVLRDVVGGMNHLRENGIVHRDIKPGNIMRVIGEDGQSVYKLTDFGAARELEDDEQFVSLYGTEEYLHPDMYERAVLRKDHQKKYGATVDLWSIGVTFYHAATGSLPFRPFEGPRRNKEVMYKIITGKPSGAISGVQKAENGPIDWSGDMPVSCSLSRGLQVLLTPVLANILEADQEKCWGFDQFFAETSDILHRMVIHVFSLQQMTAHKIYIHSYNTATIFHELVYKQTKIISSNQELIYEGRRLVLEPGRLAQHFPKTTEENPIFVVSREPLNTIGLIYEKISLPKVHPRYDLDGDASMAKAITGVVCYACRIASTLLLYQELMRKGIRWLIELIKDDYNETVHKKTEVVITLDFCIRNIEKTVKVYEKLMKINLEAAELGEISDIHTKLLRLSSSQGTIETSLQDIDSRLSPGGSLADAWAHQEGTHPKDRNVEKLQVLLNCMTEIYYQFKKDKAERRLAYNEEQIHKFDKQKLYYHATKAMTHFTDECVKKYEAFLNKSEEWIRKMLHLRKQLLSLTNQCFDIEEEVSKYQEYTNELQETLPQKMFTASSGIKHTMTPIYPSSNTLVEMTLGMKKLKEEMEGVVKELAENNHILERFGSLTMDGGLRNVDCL
# [2] = target: T2, TGF-beta receptor type-1 (Homo sapiens) (UniProt P36897); settings: at 1 µM
# T2 sequence (whole entry): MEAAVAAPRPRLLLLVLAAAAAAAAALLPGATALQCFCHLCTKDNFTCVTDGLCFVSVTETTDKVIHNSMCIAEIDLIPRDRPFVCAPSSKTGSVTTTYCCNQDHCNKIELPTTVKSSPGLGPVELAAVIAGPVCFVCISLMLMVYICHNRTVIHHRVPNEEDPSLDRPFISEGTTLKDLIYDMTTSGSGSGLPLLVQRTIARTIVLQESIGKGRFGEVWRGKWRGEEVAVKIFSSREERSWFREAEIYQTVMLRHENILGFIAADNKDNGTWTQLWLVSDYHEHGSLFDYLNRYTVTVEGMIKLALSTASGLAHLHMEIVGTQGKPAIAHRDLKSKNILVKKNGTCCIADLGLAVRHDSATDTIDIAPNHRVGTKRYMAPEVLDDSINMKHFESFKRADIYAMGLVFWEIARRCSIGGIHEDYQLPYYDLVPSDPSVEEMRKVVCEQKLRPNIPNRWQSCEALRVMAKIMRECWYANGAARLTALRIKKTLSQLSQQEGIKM
# [3] = target: T2, TGF-beta receptor type-1 (Homo sapiens); settings: at 10 µM
# [4] = target: Insulin-like growth factor 1 receptor (Homo sapiens) (UniProt P08069); settings: at 1 µM
# [5] = target: Insulin-like growth factor 1 receptor (Homo sapiens) (UniProt P08069); settings: at 10 µM
# [6] = target: T3, Inhibitor of nuclear factor kappa-B kinase subunit alpha (Homo sapiens) (UniProt O15111); settings: at 1 µM
# T3 sequence (whole entry): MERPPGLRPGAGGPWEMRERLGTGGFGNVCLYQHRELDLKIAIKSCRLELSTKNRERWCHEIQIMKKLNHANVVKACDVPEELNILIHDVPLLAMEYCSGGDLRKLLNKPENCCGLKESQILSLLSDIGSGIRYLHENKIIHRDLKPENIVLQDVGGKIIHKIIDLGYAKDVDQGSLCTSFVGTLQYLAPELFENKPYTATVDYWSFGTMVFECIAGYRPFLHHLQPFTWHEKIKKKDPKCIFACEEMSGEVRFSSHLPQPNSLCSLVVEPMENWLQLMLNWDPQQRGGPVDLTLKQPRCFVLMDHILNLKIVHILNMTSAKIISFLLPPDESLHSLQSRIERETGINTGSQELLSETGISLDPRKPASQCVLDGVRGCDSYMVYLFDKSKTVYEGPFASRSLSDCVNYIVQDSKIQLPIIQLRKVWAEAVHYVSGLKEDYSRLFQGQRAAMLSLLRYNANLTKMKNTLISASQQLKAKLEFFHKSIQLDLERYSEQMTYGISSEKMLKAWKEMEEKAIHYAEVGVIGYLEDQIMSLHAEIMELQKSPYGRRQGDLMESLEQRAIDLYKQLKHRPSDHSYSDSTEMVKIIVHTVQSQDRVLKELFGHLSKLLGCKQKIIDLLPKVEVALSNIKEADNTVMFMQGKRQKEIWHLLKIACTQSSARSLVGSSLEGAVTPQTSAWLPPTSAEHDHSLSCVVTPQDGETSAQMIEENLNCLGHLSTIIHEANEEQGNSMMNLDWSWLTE
# [7] = target: T3, Inhibitor of nuclear factor kappa-B kinase subunit alpha (Homo sapiens); settings: at 10 µM
# [8] = target: T4, Inhibitor of nuclear factor kappa-B kinase subunit beta (Homo sapiens) (UniProt O14920); settings: at 1 µM
# T4 sequence (whole entry): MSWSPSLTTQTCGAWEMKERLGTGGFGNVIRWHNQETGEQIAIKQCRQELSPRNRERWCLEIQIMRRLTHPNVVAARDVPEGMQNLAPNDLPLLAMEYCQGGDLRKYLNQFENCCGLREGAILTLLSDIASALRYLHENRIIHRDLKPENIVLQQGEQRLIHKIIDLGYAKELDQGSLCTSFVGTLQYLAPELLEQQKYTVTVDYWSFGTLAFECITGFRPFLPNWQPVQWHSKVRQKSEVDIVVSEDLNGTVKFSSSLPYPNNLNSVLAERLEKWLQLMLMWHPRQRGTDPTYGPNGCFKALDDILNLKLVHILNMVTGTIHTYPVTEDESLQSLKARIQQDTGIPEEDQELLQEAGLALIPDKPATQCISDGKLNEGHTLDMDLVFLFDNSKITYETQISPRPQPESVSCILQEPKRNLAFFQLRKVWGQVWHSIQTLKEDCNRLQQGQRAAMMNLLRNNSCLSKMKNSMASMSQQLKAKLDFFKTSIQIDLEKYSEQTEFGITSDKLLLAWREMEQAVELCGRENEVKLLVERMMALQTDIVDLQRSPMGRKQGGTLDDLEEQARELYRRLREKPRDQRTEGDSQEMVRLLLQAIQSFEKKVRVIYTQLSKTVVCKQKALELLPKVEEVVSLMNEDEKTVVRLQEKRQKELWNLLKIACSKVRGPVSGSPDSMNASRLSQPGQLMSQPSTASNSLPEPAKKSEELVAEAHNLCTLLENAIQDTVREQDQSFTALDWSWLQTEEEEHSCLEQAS
# [9] = target: T4, Inhibitor of nuclear factor kappa-B kinase subunit beta (Homo sapiens); settings: at 10 µM
# [10] = target: Insulin receptor (Homo sapiens) (UniProt P06213); settings: at 1 µM
# Insulin receptor (Homo sapiens), sequence (P06213 28-758 limits assumed): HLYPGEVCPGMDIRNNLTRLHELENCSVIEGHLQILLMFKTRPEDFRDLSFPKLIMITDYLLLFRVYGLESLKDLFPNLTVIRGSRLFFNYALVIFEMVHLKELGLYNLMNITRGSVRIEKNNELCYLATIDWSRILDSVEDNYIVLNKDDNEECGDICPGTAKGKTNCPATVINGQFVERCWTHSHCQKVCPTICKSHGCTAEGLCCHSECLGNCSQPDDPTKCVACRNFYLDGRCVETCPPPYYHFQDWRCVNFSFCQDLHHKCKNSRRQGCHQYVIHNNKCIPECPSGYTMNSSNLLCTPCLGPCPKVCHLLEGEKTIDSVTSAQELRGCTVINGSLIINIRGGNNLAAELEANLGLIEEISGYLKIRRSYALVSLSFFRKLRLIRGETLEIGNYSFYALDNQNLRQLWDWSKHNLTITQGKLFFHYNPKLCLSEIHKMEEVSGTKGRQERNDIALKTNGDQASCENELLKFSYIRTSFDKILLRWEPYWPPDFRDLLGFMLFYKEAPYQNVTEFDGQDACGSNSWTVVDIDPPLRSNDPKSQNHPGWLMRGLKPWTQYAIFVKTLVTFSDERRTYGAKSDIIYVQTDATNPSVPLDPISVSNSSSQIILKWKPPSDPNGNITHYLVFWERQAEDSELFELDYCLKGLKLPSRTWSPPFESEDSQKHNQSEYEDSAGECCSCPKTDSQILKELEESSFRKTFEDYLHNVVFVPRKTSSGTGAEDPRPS
# Insulin receptor (Homo sapiens), sequence (P06213 763-1382 limits assumed): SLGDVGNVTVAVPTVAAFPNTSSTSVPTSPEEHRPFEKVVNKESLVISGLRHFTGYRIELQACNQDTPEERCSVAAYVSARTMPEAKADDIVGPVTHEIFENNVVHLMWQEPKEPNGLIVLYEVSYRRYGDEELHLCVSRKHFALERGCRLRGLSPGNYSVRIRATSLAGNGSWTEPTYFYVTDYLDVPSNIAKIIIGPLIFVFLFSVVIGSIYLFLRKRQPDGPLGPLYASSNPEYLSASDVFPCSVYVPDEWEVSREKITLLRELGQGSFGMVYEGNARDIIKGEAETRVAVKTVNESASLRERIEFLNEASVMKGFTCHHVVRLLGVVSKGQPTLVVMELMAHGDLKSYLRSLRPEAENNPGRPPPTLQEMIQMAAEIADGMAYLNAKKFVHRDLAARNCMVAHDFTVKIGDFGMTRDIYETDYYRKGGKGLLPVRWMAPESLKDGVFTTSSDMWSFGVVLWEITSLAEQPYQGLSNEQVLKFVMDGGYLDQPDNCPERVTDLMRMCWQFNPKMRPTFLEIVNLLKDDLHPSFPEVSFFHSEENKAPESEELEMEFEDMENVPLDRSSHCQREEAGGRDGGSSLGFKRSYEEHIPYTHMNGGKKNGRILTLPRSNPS
# Insulin-like growth factor 1 receptor (Homo sapiens), sequence (P08069 31-736 limits assumed): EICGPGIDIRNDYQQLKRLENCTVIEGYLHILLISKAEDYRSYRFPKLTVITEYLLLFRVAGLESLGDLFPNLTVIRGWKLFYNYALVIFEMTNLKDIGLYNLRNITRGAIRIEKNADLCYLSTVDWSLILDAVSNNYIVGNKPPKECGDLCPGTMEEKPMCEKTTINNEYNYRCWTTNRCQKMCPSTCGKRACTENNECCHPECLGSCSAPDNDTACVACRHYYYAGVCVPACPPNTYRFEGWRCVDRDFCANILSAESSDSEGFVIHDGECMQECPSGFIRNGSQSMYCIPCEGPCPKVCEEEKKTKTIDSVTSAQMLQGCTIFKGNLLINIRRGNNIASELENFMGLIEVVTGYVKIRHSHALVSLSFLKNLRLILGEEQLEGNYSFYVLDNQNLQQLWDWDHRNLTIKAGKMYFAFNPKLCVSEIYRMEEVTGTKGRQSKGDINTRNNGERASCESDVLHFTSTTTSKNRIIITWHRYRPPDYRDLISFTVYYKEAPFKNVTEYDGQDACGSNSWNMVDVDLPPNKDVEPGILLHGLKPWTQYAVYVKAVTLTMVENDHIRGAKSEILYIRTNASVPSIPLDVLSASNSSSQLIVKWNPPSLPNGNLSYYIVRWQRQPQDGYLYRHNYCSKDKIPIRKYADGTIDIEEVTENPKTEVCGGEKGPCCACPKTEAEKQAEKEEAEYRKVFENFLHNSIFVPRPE
# Insulin-like growth factor 1 receptor (Homo sapiens), sequence (P08069 741-1367 limits assumed): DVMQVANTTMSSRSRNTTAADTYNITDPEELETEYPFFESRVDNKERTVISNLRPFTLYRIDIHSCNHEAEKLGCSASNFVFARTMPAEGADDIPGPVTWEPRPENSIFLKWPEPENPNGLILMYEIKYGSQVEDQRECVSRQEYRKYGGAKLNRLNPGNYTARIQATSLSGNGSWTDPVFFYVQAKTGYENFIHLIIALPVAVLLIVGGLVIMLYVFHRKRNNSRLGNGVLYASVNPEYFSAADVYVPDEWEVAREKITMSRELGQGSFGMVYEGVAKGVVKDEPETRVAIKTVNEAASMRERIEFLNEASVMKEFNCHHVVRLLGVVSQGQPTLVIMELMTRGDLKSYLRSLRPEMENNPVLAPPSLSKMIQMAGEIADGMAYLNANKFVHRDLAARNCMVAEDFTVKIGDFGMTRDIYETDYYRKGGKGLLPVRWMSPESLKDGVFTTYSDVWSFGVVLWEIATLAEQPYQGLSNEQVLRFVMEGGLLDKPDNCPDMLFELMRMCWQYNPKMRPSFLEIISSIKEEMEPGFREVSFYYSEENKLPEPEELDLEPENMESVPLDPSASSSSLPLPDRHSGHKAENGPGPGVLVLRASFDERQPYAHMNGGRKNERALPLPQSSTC
smiles,measurement,setting,value
CO[C@H]1[C@@H](OC)C[C@H](C)[C@@H](OC)C2=CC(=O)C=C(NC(=O)/C(C)=C/C=C/[C@H](OC)[C@@H](OC(N)=O)/C(C)=C/[C@@H]1C)C2=O,residual activity,[1],69%
same,residual activity,[2],99%
same,residual activity,[3],89%
same,residual activity,[4],106%
same,residual activity,[5],96%
same,residual activity,[6],85%
same,residual activity,[7],113%
same,residual activity,[8],111%
same,residual activity,[9],107%
same,residual activity,[10],109%
